MazEF act = activators of E. coli MazEF toxin-antitoxin RNase; FAM/BHQ RNA-DNA oligo cleavage fluorescence, 5 h; activation, % at 20 µM; hit rate 0.32% among 350,000; AID 504720; in the data active = activation above about 50%
Bead autofluor = flagged as autofluorescent in microsphere protease counterscreen. fluorescence intensity (no concentration beside the values). AID 624483. hit rate 3.1% among 360,000. compound autofluorescence counterscreen, microsphere flow cytometry; stronger effect = higher value; in the data active = fluorescence intensity above about 16000; inconclusive = no clear call, values can overlap the other calls
BH1578 lux ind = quorum light induction in luxS cqsA deficient V. cholerae | AID 588436 | hit rate 0.16% among 350,000 | activation, % at 18.7 µM | V. cholerae BH1578 lux reporter, luminescence, 6 h; in the data active = activation mostly above about 9.7%, no sharp cut-off; inconclusive = no clear call, values can overlap the other calls; inactive = mostly below about 3.7%
Anthrax LF prot = inhibitors of Bacillus anthracis lethal factor protease; AID 588501; P15917; hit rate 0.12% among 360,000; inhibition, % at 10 µM; multiplex microsphere protease cleavage assay, LF
Target sequence (P15917 whole entry, looked up): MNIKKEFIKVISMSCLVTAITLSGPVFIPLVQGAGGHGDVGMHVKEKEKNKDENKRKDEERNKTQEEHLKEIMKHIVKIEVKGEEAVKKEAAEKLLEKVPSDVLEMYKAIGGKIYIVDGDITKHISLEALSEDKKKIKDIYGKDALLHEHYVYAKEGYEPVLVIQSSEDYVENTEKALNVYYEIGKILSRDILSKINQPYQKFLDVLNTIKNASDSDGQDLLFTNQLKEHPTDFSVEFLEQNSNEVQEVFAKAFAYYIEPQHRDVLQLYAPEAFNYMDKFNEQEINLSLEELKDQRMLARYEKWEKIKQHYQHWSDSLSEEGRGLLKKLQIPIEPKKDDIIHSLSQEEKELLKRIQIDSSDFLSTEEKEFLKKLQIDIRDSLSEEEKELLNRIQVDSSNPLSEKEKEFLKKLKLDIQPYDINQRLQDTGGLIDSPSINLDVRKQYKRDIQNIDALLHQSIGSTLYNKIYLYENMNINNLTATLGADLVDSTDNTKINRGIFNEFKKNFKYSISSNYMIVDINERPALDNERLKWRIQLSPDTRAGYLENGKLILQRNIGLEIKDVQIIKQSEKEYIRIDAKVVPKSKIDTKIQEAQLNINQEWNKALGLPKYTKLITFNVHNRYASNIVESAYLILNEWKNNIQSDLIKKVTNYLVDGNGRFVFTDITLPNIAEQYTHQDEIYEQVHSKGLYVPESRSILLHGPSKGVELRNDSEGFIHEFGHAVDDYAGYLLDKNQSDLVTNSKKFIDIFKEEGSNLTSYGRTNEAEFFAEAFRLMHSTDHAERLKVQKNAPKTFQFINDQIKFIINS
BoNT A protease = blocks Botulinum neurotoxin A light chain protease | multiplex microsphere protease substrate cleavage, flow cytometry | inhibition, % at 10 µM | hit rate 0.17% among 360,000
BoNT-F LC inh = blocks Botulinum neurotoxin F light chain protease; Multiplex microsphere protease cleavage assay, flow cytometry; inhibition, % at 10 µM; hit rate 0.22% among 360,000; AID 588497; in the data active = inhibition above about 35%, passing the limit was not always enough; inconclusive = no clear call, values can overlap the other calls
Large screens that a line does not name were inactive. Sampled rows, rich in hits. Any-hit rate of the full collection: about 3.9%. Cut-off read from the data, not from the text of the source, unless noted: active = inhibition above about 30%; inconclusive = no clear call, values can overlap the other calls; inactive = below that.

Cc1nnc(SCC(C)C)[nH]c1=O	none (no result: BH1578 lux ind)
O=C(Nc1ccc2c(c1)OCO2)N1CCN(C/C=C/c2ccccc2)CC1	Bead autofluor 17067
CCOC(=O)/C=c1\s/c(=C\c2ccc(C(=O)OC)cc2)c(=O)n1CC(=O)Nc1ccccc1	none
Cc1cccc(C)c1NC(=O)c1csc([C@H]2C[C@H](O)[C@@H](CO)O2)n1	none (no result: MazEF act)
Cc1ccc(C2=NN(C(=O)CCCC(=O)O)C(c3ccc4c(c3)OCO4)C2)cc1 (centres undefined)	none
Cc1ccc(-n2nnnc2SC(C)C(=O)NCC(=O)Nc2ccc(F)c(F)c2F)c(C)c1 (centres undefined)	none
CSc1nsc(SCC(=O)Nc2ccc(F)cc2F)n1	none
CC(=O)c1c(N2CCN(Cc3ccccc3)CC2)nc(=S)n(Cc2ccccc2)c1C	BoNT A protease 42
Cc1cc(NC(=O)CSc2nnc(COc3cccc(C)c3C)n2C)no1	none
COCc1c(C(=O)OC)nnn1-c1ccccc1	Bead autofluor 22960, BoNT A protease inconclusive
CCOc1cc([C@@H]2C[C@H]3CN(c4ccccc4)C(=O)[C@]34CCCN24)ccc1OC	Bead autofluor 22393
COc1cc2c(C(=O)N3CCN(C)CC3)c(C)n(-c3ccccc3)c2cc1Br	Bead autofluor 25113
Cc1cc2c(s1)NC(=O)CN=C2c1cccs1	Bead autofluor 19677, BoNT A protease inconclusive
C(#Cc1ccc(C#CCN2CCOCC2)cc1)CN1CCOCC1	Bead autofluor 17459
COc1ccc(C2(CNC(=O)c3ccc(OC)c([N+](=O)[O-])c3)CCOCC2)cc1OC	Bead autofluor 21598, BoNT A protease inconclusive
Fc1cccc(CO/N=C/c2c(-c3ccccc3)nc3ccc(Cl)cn23)c1	Bead autofluor 16783
CCN(CC)C(=O)c1cccc(-c2csc(C(NC(C)=O)c3cccc(OC)c3)n2)c1 (centres undefined)	none (no result: MazEF act)
Cc1cc(O)ccc1C1(c2ccc(O)cc2C)OC(=O)c2ccccc21	none
COc1cccc(OCC(=O)Nc2cc(NC(=O)COc3cccc(OC)c3)cc(C(=O)O)c2)c1	BH1578 lux ind 41.9
CCN(CC)c1ccc(C2=NNC(=O)CC2C)cc1[N+](=O)[O-] (centres undefined)	none
CCOc1ccc2[nH]c(=O)c(C(c3nnnn3C3CCCCC3)N3CCN(CC)CC3)cc2c1 (centres undefined)	Bead autofluor 21002, BoNT A protease inconclusive
COCCCNCCOCCSc1ccc(Cl)cc1	none
Cc1cc(N2CCCC2)ccc1NC(=O)COc1ccccc1	none
O=C(/C=C/c1ccccc1)c1ccccc1	none
C/C(Cn1cnc([N+](=O)[O-])n1)=N\NC(=O)c1cccc(F)c1	BoNT-F LC inh 36
CCNS(=O)(=O)c1ccc(Br)c(OC)c1	Bead autofluor 20265
CC(NS(=O)(=O)c1ccc(Cl)cc1)C(=O)N1CCOCC1 (centres undefined)	none
COc1cc(S(=O)(=O)NCc2ccccc2)ccc1Br	none
CCN(CC)C(=O)COc1ccc(S(=O)(=O)N2CCOCC2)cc1	Bead autofluor 16440
CC1CCN(C2CCN(C(=O)c3ccccc3F)CC2)CC1	none (no result: Bead autofluor, Anthrax LF prot, BoNT A protease, BoNT-F LC inh)
Cc1cccn2c(=O)c(C=O)c(N3CCCCCC3)nc12	Bead autofluor 19642
COCCn1c(=S)[nH]c2cc(C(=O)N3CCN(C4CCCCC4)CC3)ccc2c1=O	none
COc1ccccc1CNS(=O)(=O)c1ccc(NC(C)=O)cc1	Bead autofluor 22915
O=C(CN1CC(c2ccccc2)CC1=O)OCc1cccc(Br)c1 (centres undefined)	Bead autofluor inconclusive, BoNT A protease inconclusive (no result: BH1578 lux ind)
CC1(C)CC(=O)C(C(c2ccco2)C2C(=O)CC(C)(C)CC2=O)C(=O)C1	Bead autofluor 23157
CN(CC(=O)Nc1c(Cl)cccc1Cl)C(=O)CCC(=O)c1ccccc1	none (no result: Bead autofluor, Anthrax LF prot, BoNT A protease, BoNT-F LC inh)
CCSC1=N/C(=C\c2ccc3c(c2)OCO3)C(=O)S1	none
COc1ccc(CNC(=O)c2cc(-c3ccc(OC)c(OC)c3)on2)cc1	none
COc1cc2c(cc1OC)C(C(=O)NC(C)c1ccccc1)CC(=O)N2 (centres undefined)	none
O=C(Nc1nccs1)C1CC(=O)N(c2ccccc2Cl)C1 (centres undefined)	Bead autofluor 23519
COc1ccc(-c2noc(CN3CCCCC3)n2)cc1OC	Bead autofluor 21443
CCCn1c2ccccc2c2nnc(SCC(=O)OC)nc21	Bead autofluor 20508
COCCNC(=O)C1CCCN(Cc2cccc(C(F)(F)F)c2)CC1 (centres undefined)	none (no result: MazEF act)
COc1cccc(NC(=O)Cc2nnc(SCC(=O)NC3CCCC3)n2C)c1	none
Cc1ccc(C(=O)NC2CCCc3ccccc32)o1 (centres undefined)	Bead autofluor 22743
Cc1ccc(C(=O)N/C(=C\c2ccc(-c3ccc([N+](=O)[O-])cc3)o2)C(=O)NC2CCS(=O)(=O)C2)cc1 (centres undefined)	none
COC(=O)c1ccc(C)c(NC(=O)c2nn(C)c(=O)c3ccccc23)c1	Bead autofluor 22678, BoNT A protease inconclusive
COc1ccc(N2CCN(C(=O)CSc3nnc(-c4cc5ccccc5cc4O)n3C)CC2)cc1	Bead autofluor 16210
O=C(O)C1(NS(=O)(=O)c2ccc(Cl)cc2)CCCCC1	Bead autofluor 19428, BoNT A protease inconclusive
O=C(CSc1ccccn1)N1CCN(C(=O)CSc2ccccn2)CC1	none
O/N=C1\CCCc2oc3c(c21)CCCC3	Bead autofluor 19892
CC(C)(C)c1ccc(-c2nc(C#N)c(NCc3cccnc3)o2)cc1	Bead autofluor 17505
COc1ccc(-c2cc3c(c4c2ccn4C)C2CCC3O2)cc1OC (centres undefined)	none (no result: MazEF act, BH1578 lux ind)
Cc1cc(C)n2nc(C(=O)NCCc3ccccc3)nc2n1	none
Cc1cc(C)n(CC(O)COc2cccc(OCC(O)Cn3nc(C)cc3C)c2)n1 (centres undefined)	none
Cc1cccc(C2N=C(N)Nc3nc4ccccc4n32)c1 (centres undefined)	BoNT A protease inconclusive, BoNT-F LC inh inconclusive
CC(=O)Nc1ccc(S(=O)(=O)N2CCOCC2)cc1	Bead autofluor 21279
CC(C)(C)Cc1c(-c2cccc(Cl)c2)nc2ccc(Br)cn12	none (no result: MazEF act, BH1578 lux ind)
Clc1ccccc1-c1nnc2sc(-c3ccco3)nn12	Bead autofluor 23775
O=C(c1ccccc1F)c1cn(CC(=O)N2CCCCC2)c2ccccc12	Bead autofluor 24432
Cc1cc(C)n2nc(SCC(=O)N3CCC4(CC3)OCCO4)nc2n1	Bead autofluor 19682
Cc1ccnc(N2CCC(C(=O)Nc3ccc4c(c3)CCC4)CC2)n1	Bead autofluor 17140
CCc1nnc(NC(=O)CCN2C(=O)c3ccccc3C2=O)s1	Bead autofluor 22862
Cc1cccc(C)c1NC(=O)C1c2cccc[n+]2CC(=O)N1Cc1ccc2c(c1)OCO2 (centres undefined)	none

Bioassay records: PubChem BioAssay, several laboratories
